Experimental data as given in PubChem BioAssay (Tox21).
Several values for one entry are separate records, joined by “and”; a condition that tells them apart may be missing. Identical values can stand only once. Values without a mark were called inactive. Results filed as inconclusive are left out. Where a call stands in place of a potency, no number is given. Activity calls are given as the source filed them. Unless noted, the call rests on the fitted dose curve; in most records, active means well fitted curve in the direction sought with a large enough effect in the repeat runs; inconclusive means weak or mixed curves; inactive means no such curve, though single readings can be large; an effect the other way counts as inactive or inconclusive.

Legend:
[1] = qHTS assay to identify small molecule agonists of the constitutive androstane receptor (CAR) signaling pathway - cell viability counter screen (AID 1224836); further: nearly all actives have a fitted effect of over 45% in size
Outline: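 HepG2 cells stably carrying hCAR and a CYP2B6-2.2kb reporter; 15-concentration compounds plus PK11195 (final 0.75 uM), 23 hr at 37 C/5% CO2. Viability read by CellTiter-Fluor fluorescence.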

[2] = qHTS assay to identify small molecule antagonists of the constitutive androstane receptor (CAR) signaling pathway - cell viability counter screen (AID 1224837); further: nearly all actives have a fitted effect of over 45% in size; further: potency means the concentration at half of the fitted maximal effect
Outline: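 Multiplexed cytotoxicity read-out for the CAR antagonist screen: double-stable HepG2-CYP2B6-hCAR cells co-treated with 50 nM CITCO (final) and compound over 15 concentrations, incubated 23 hr, then assessed by CellTiter-Fluor fluorescence.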

[3] = target: Nuclear receptor subfamily 1 group I member 3 (Homo sapiens) (UniProt Q14994); test: qHTS assay to identify small molecule agonists of the constitutive androstane receptor (CAR) signaling pathway (AID 1224839); further: nearly all actives have a fitted effect of over 15% in size; further: potency means the concentration at half of the fitted maximal effect;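 on activation: HepG2 cells stably carrying human CAR and a CYP2B6 luciferase reporter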
Outline: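 HepG2 cells stably co-transfected with hCAR and a CYP2B6-2.2kb luciferase reporter; compounds at 15 concentrations with 0.75 uM PK11195 present. After 24 hr at 37 C, luciferase read by ONE-Glo luminescence.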

[4] = qHTS assay to identify small molecule antagonists of the estrogen related receptor signaling pathway with the pleiotropic PPARgamma coactivator (PGC) from Tox21 10K library - cell viability counter screen (AID 1224840; active means well fitted cell-killing curve with a large enough effect in the repeat runs, not every such curve was filed as active; further: nearly all actives have a fitted effect of over 40% in size; further: potency means the concentration at half of the fitted maximal effect)
Outline: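 Step one, plate 2,000 PGC/ERR cells per well; step two, incubate 6 h at 37 C/5% CO2; step three, pin-transfer compounds; step four, incubate 17.5 h; step five, add CellTiter-Fluor and read fluorescence after 30 min.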

[5] = qHTS assay to identify small molecule antagonists of the estrogen related receptor signaling pathway with the pleiotropic PPARgamma coactivator (PGC) from Tox21 10K library (AID 1224841; call rule not given here; further: actives are mostly falling curves and most rising ones were filed inactive; nearly all actives have a fitted effect of over 50% in size; further: potency means the concentration at half of the fitted maximal effect)
Outline: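 Antagonism in this quantitative HTS is taken from loss of luciferase signal in PGC/ERR cells. Cells (2,000/well) are treated with compounds in DMSO after a 6 h settling period and read by One-Glo luminescence after 18 h.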

[6] = qHTS assay to identify small molecule agonists of the estrogen related receptor signaling pathway with the pleiotropic PPARgamma coactivator (PGC) from Tox21 10K library (AID 1224842); further: nearly all actives have a fitted effect of over 15% in size
Outline: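 Luminescence from One-Glo (30 min, room temperature) measured after PGC/ERR cells had 18 h at 37 C with pinned compound (23 nL in DMSO). Cells had been seeded at 2,000 per well and pre-incubated 6 h.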

[7] = qHTS assay to identify small molecule agonists of the hypoxia (HIF-1) signaling pathway - cell viability counter screen (AID 1224844; calls by dose curve; further: nearly all actives have a fitted effect of over 50% in size; further: potency means the concentration at half of the fitted maximal effect)
Outline: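 Tox21 10K compounds were added to HRE-bla ME-180 cells (0.5% dialyzed FBS) and incubated 17 hrs at 37C; ATP-based CellTiter-Glo luminescence then reported cell viability in the same wells.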

[8] = qHTS assay to identify small molecule agonists of H2AX - cell viability counter screen (AID 1224847; calls by dose curve; further: nearly all actives have a fitted effect of over 30% in size; further: potency means the concentration at half of the fitted maximal effect)
Outline: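 CHO-K1 cells plated overnight at 37C, then exposed 3 h at 37C to compounds at 15 concentrations (0.76% DMSO final). Viability by CellTiter-Glo luminescence after 30 min at room temperature.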

[9] = qHTS assay to identify small molecule agonists of the estrogen related receptor (ERR) signaling pathway from Tox21 library (AID 1224849; calls by dose curve; further: nearly all actives have a fitted effect of over 15% in size); details: ERR reporter cell line, ONE-Glo luciferase, 18 h; at 92.4 µM (top of the series) unless noted
Outline: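 Agonist signal is luciferase luminescence from an ERR reporter cell line treated 18 h at 37 C with DMSO-dissolved compounds, read 30 min after ONE-Glo addition at room temperature.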

[10] = qHTS RealTime-Glo MT Cell Viability Assay in HepG2 cells - 24 hour (AID 1224867); further: nearly all actives have a fitted effect of over 50% in size; further: potency means the concentration at half of the fitted maximal effect
Outline: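 Cells + NanoLuc/prosubstrate dispensed (600 cells/well) → 5 h at 37 C/5% CO2 → compounds in DMSO transferred → 40 h incubation at 37 C, luminescence read at 0, 8, 16, 24, 32, 40 h.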

[11] = qHTS RealTime-Glo MT Cell Viability Assay in HEK293 cells - 32 hour (AID 1224868); further: nearly all actives have a fitted effect of over 50% in size; further: potency means the concentration at half of the fitted maximal effect
Outline: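 Tox21 10K qHTS, HEK293, 600 cells/well, RealTime-Glo reagent co-dispensed with cells; 5 h preincubation, compound by pintool, 37 C, luminescence at 0–40 h.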

[12] = A CellTox Green Cytotoxicity Assay to monitor cytotoxicity in HEK293 cells - 0 hour (AID 1224869); further: nearly all actives have a fitted effect of over 50% in size; further: potency means the concentration at half of the fitted maximal effect
Outline: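 Cytotoxicity was tracked continuously in HEK293 cells by a DNA-binding dye excluded from viable cells. Compounds were transferred in DMSO 5 h after seeding; fluorescence was recorded at intervals up to 40 h.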

[13] = qHTS RealTime-Glo MT Cell Viability Assay in HepG2 cells - 40 hour (AID 1224870); further: nearly all actives have a fitted effect of over 50% in size; further: potency means the concentration at half of the fitted maximal effect
Outline: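 Real-time viability: cells seeded at 600 per well together with NanoLuc and cell-permeant prosubstrate, compounds added after 5 h incubation. Luminescence tracked at 0, 8, 16, 24, 32 and 40 h of exposure.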

[14] = target: Luciferin 4-monooxygenase (Photinus pyralis) (UniProt P08659); test: qHTS assay to identify small molecule inhibitors of firefly luciferase (AID 1224835); further: nearly all actives have a fitted effect of over 25% in size; further: potency means the concentration at half of the fitted maximal effect
Outline: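 Inhibition of purified Photinus luciferase is measured by luminescence. Substrate levels (D-luciferin, ATP) sit at their KM values. Each compound is tested in a concentration series.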

[15] = target: Thyrotropin receptor (Homo sapiens) (UniProt P16473); test: qHTS assay to identify small molecule agonists of the thyroid stimulating hormone receptor (TSHR) signaling pathway (AID 1224843; calls by dose curve; further: nearly all actives have a fitted effect of over 45% in size; further: potency means the concentration at half of the fitted maximal effect)
Outline: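 HEK293 cells stably bearing the thyrotropin receptor were plated at 800 cells/well and challenged with compound (30 min, RT). Accumulated cAMP was quantified via cAMP-d2 competing for cryptate-tagged antibody.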

[16] = qHTS assay to identify small molecule agonists of H2AX (AID 1224845; active means well fitted activation curve with a large enough effect in the signal ratio in the repeat runs, not every such curve was filed as active; the % refers to the signal ratio; further: potency means the concentration at half of the fitted maximal effect)
Outline: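 Phospho-H2AX Ser139 measured by HTRF (ex 320 nm; em 665 and 620 nm) after 24 hr antibody incubation. Compounds, 15 concentrations, 0.76% DMSO, were applied to CHO-K1 cells for 3hr at 37C before lysis.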

[17] = qHTS assay to identify small molecule antagonists of the estrogen related receptor (ERR) signaling pathway from Tox21 library (AID 1224848); further: nearly all actives have a fitted effect of over 50% in size; further: potency means the concentration at half of the fitted maximal effect
Outline: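 Reading was by luminescence 30 min after ONE-Glo addition. Before that, ERR cells at 2,000 per well had rested 6 h at 37 C/5% CO2 and then received pin-tooled compounds in DMSO for 18 h at 37 C.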

[18] = target: Nuclear receptor subfamily 1 group I member 3 (Homo sapiens) (UniProt Q14994); test: qHTS assay to identify small molecule antagonists of the constitutive androstane receptor (CAR) signaling pathway (AID 1224838); further: nearly all actives have a fitted effect of over 40% in size; further: potency means the concentration at half of the fitted maximal effect
Outline: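 Compounds were titrated across 15 concentrations onto HepG2 cells double-stably expressing hCAR and a CYP2B6-2.2kb reporter, together with 50 nM CITCO (final). After 24 h at 37 C, luciferase activity was measured by luminescence.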

[19] = qHTS assay to identify small molecule agonists of the hypoxia (HIF-1) signaling pathway (AID 1224846; active means well fitted activation curve with a large enough effect in the signal ratio in the repeat runs, not every such curve was filed as active; the % refers to the signal ratio)
Outline: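 Steps: seed ME-180 HRE-bla cells (2,000/well, 0.5% dialyzed FBS); incubate 5 hrs at 37C; pin-transfer compounds or DMSO; incubate 17 hrs; add LiveBLAzer B/G substrate CCF4-AM; measure reporter activation by FRET.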

Sequence of Nuclear receptor subfamily 1 group I member 3 (Homo sapiens) (Q14994 whole entry, looked up): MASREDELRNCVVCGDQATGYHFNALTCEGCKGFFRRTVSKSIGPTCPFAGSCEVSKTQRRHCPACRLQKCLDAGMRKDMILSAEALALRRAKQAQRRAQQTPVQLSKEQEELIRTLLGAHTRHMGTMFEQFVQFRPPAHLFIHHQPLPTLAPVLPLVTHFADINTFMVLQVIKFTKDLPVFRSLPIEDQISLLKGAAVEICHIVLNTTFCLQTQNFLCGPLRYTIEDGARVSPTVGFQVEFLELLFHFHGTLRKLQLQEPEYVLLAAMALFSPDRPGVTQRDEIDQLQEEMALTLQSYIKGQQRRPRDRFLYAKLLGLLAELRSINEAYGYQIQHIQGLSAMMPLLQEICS
Sequence of Luciferin 4-monooxygenase (Photinus pyralis) (P08659 whole entry, looked up): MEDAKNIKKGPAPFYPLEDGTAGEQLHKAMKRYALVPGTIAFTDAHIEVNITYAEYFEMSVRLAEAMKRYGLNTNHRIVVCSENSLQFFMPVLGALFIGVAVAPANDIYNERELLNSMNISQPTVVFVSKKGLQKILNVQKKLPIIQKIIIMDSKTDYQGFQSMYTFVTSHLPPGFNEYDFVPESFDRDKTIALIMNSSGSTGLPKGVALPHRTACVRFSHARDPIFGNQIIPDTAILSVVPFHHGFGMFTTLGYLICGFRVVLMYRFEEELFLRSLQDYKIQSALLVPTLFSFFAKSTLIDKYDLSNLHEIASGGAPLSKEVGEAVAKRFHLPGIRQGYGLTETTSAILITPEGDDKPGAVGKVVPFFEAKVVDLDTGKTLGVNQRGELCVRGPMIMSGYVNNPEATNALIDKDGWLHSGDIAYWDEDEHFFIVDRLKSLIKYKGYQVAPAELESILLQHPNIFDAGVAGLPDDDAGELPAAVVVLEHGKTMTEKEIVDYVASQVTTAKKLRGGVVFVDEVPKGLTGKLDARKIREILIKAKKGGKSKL
Sequence of Thyrotropin receptor (Homo sapiens) (P16473 whole entry, looked up): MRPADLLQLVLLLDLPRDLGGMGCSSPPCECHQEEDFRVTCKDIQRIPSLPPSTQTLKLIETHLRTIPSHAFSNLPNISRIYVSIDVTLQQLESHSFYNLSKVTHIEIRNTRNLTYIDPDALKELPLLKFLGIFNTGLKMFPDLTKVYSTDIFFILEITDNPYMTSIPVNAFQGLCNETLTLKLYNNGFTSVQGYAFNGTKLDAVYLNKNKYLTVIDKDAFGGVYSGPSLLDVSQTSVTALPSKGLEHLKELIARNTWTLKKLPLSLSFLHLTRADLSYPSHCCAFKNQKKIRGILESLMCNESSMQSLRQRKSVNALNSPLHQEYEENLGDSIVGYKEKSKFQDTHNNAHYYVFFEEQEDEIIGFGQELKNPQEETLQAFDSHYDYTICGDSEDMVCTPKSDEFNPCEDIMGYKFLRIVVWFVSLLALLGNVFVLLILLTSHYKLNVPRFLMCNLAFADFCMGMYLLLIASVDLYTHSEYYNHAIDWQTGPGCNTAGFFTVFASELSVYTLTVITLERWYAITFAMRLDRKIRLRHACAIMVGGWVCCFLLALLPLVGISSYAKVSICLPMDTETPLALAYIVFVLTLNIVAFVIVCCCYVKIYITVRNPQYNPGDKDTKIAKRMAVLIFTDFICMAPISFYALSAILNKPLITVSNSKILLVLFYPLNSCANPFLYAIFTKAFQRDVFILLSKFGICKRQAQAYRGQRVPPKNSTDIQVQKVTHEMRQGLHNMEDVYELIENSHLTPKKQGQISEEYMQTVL

SMILES | Potency [1] | Potency [2] | Potency [3] | Potency [4] | Potency [5] | Potency [6] | Potency [7] | Potency [8] | activity change, positive = activation [9] | Potency [10] | Potency [11] | Potency [12] | Potency [13] | Potency [14] | Potency [15] | Potency [16] | Potency [17] | Potency [18] | Potency [19]
Nc1cc(C(F)(F)F)ccc1S | inactive | inactive | inactive | inactive | 29.8 µM (active) | inactive | inactive | inactive | -31.1% [at 42.5 µM] | inactive | inactive | inactive | inactive | – | – | – | – | – | –
CNCc1cc(F)ccc1Oc1ccc(Cl)c(Cl)c1 | – | 61.1 µM (active) | – | – | inactive | inactive | – | 45 µM (active) | -40.3% | 49 µM (active) | 43.6 µM (active) | inactive | – | inactive | 54.5 µM (active) | inactive | 48.6 µM (active) | – | –
C=C(C)C(=O)OCC(O)COc1ccc(C(C)(C)c2ccc(OCC(O)COC(=O)C(=C)C)cc2)cc1 (stereo unspecified) | – | 61.1 µM (active) | inactive | 30.6 µM (active) | 43.3 µM (active) | inactive | – | 35.7 µM (active) | -80.3% | 19.5 µM (active) | 12.3 µM (active) | inactive | – | – | inactive | inactive | 27.3 µM (active) | – | –
CCCCCCCCOC(=O)c1ccc(O)cc1 | inactive | inactive | – | inactive | – | – | 48.8 µM (active) | 89.5 µM (active) and 101 µM (active) | – | inactive | 27.4 µM (active) | inactive | inactive | – | inactive | inactive | – | inactive | –
CC[C@@]1(O)C(=O)OCc2c1cc1n(c2=O)Cc2cc3c(CN(C)C)c(O)ccc3nc2-1 | – | – | inactive | – | 16.8 µM (active) | inactive | – | – | -50.2% [at 42.5 µM] | – | 0.0674 µM (active) | 23.9 µM (active) | 5.35 µM (active) | inactive | inactive | 1.39 µM (active) | 1.19 µM (active) | 0.15 µM (active) | –
CSc1ccc(/C=C2/C(C)=C(CC(=O)O)c3cc(F)ccc32)cc1 | inactive | inactive | inactive | inactive | inactive | inactive | 10.7 µM (active) | inactive | -7.17% [at 42.5 µM] | inactive | inactive | – | inactive | – | inactive | inactive | inactive | inactive | –
Cc1cc(O)c2ccccc2c1O | inactive | – | inactive | inactive | – | inactive | 13.4 µM (active) | 5.52 µM (active) | -47.1% [at 42.5 µM] | 13.4 µM (active) | 8.49 µM (active) | inactive | 13.4 µM (active) | – | inactive | – | 13.3 µM (active) | 16.8 µM (active) | –
CSc1ccc2c(c1)C(N1CCN(C)CC1)Cc1ccccc1S2 (stereo unspecified) | inactive | – | inactive | – | – | – | – | – | – | 23.9 µM (active) | – | inactive | – | – | – | – | – | inactive | –
Cc1oc(-c2ccccc2)nc1CCC(=O)c1ccc(CC2SC(=O)NC2=O)cc1 (stereo unspecified) | inactive | inactive | inactive | inactive | inactive | inactive | inactive | inactive | -19.2% [at 42.5 µM] | inactive | inactive | – | inactive | – | inactive | inactive | – | inactive | –
COc1cccc(N)c1 | inactive | inactive | inactive | inactive | – | – | inactive | – | -25.2% | inactive | inactive | – | inactive | – | inactive | inactive | inactive | inactive | inactive
Oc1ccc(N=Nc2ccccc2)cc1 | – | – | 27.7 µM (active) | – | – | – | inactive | – | – | inactive | 19.8 µM (active) | inactive | inactive | 9.06 µM (active) | 49.2 µM (active) | – | – | inactive | –
CN(C/C=C/C#CC(C)(C)C)Cc1cccc2ccccc12 | inactive | inactive | – | inactive | – | – | inactive | 55.2 µM (active) | – | inactive | – | inactive | inactive | – | inactive | – | – | inactive | inactive
Nc1nc2ccccc2n1Cc1ccc(F)cc1 | – | – | 15 µM (active) | inactive | inactive | inactive | – | inactive | -28.8% [at 42.5 µM] | inactive | – | inactive | inactive | inactive | inactive | inactive | – | inactive | –
OCCN(CCO)c1nc(N2CCCCC2)c2nc(N(CCO)CCO)nc(N3CCCCC3)c2n1 | – | – | inactive | – | 21.1 µM (active) | inactive | – | inactive | -56% [at 42.5 µM] | inactive | 26.8 µM (active) | – | inactive | inactive | – | – | 13.3 µM (active) | inactive | –
O=C(Nc1cccc(C(F)(F)F)c1)c1cc(Br)cc(Br)c1O | – | – | inactive | 6.86 µM (active) | – | – | 19.5 µM (active) | 16 µM (active) | – | – | 4.36 µM (active) | inactive | 21.9 µM (active) | 3.99 µM (active) | inactive | – | – | 15.4 µM (active) | –
CCCC(=O)OC[C@@H](OC(=O)CCC)[C@@H](OC(=O)CCC)[C@H](Cn1c2nc(=O)[nH]c(=O)c-2nc2cc(C)c(C)cc21)OC(=O)CCC | – | – | inactive | – | 23.7 µM (active) | inactive | – | inactive | -44.5% [at 42.5 µM] | – | – | 19 µM (active) | inactive | inactive | inactive | – | 29.8 µM (active) | 29.8 µM (active) | –
